KCNQ2 pot: potentiators of rat KCNQ2 potassium channel | O88943 | CHO-K1 KCNQ2, FluxOR thallium flux fluorescence; active compounds read high | B-score at 10 µM | actives 0.54% (n = 310,000);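 active = fluorescence ratio B-score at least 3 SD of library B-scores, with initial fluorescence B-score within 3 of them, cut at about 5.3 in these data; same plate scores as AID 2156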;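 also: B-score of peak minus minimum over baseline fluorescence ratio after K+ and Tl+ stimulus; positive B-score means potentiation of KCNQ2 with more thallium influx and brighter signal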
Target sequence (O88943 whole entry, looked up): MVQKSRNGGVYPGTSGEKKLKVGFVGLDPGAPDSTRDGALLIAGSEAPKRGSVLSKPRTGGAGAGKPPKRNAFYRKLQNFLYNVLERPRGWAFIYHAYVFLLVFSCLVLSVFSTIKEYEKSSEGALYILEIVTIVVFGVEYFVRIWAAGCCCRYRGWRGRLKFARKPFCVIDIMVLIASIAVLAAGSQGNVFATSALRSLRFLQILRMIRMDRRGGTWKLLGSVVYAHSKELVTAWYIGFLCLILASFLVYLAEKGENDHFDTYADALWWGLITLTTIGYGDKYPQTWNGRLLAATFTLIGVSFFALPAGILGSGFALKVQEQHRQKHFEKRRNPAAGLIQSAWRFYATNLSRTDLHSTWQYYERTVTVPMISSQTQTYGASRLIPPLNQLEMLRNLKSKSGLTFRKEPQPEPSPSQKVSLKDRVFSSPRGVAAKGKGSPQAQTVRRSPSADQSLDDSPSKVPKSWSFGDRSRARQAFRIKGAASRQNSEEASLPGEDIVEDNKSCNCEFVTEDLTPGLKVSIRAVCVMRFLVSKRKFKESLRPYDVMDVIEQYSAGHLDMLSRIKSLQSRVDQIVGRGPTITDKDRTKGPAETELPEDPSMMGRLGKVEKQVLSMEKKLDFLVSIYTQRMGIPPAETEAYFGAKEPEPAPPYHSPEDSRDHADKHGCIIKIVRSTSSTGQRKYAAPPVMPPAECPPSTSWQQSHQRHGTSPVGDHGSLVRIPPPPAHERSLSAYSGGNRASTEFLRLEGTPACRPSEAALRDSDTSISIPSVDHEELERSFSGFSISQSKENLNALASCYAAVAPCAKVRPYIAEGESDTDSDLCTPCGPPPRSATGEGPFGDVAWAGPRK
KCNQ2 block: KCNQ2 (rat) channel inhibition; CHO-K1 KCNQ2, FluxOR thallium flux, 20 min; active compounds read low; B-score at 10 µM; actives 1.1% (n = 310,000); O88943; AID 2156;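 active = fluorescence ratio B-score at most minus 3 library SDs, with starting brightness B-score within 2 library SDs, cut at about -5.5 in these data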
KCNQ2 block conf: rat KCNQ2 channel inhibition, confirmatory screen | shares compounds with KCNQ2 block | KCNQ2-expressing cells, thallium flux; active compounds read low | activity change, negative = inhibition, % at 10 µM | actives 57% (n = 1,000) | AID 493025
KCNQ1 spec: selectivity of KCNQ2 inhibitors against human KCNQ1; activity change, negative = inhibition, % at 10 µM; shares compounds with KCNQ2 block; KCNQ1-expressing cells, FluxOR thallium flux fluorescence; active compounds read low; actives 15% (n = 1,000); AID 493026;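 active = activity change at least 3 SD of negative controls below their mean in both duplicate wells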;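 also: CHO cells stably transfected with KCNQ1 and depolarized by potassium stimulus; peak minus minimum fluorescence over baseline after thallium addition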
CHO parental ctr: activity in parental CHO cells lacking KCNQ2 | activity change, % at 10 µM | actives 14% (n = 1,000) | thallium flux counter-screen; active compounds read low | AID 493029 | shares compounds with KCNQ2 block
KCNQ2 patch conf: rat KCNQ2 inhibition confirmed by electrophysiology. KCNQ2-expressing cells, automated patch clamp current. AID 588531. shares compounds with KCNQ2 block. calls only at 10 µM. actives 49% (n = 550)
Of the large screens only hits and unclear results are named; the others gave an inactive call (follow-up assays come after a bar, where shown). Hits are enriched below; roughly 1.6% of the tested compounds scored in any of these assays. Unless noted, no rule for the calls is given here.

COc1ccc(/C=N/NC(=O)COc2ccccc2-c2ccccc2)cc1	none (no result: KCNQ2 pot)
Cc1nn(CC(=O)Nc2ccc(N3CCOCC3)cc2)c(C)c1Cl	none
Cc1ccc(NC(=O)COC(=O)CCc2nc3ccccc3c(=O)[nH]2)cc1Cl	none
CN1CCN(C(=O)/C(=C\c2ccccc2)c2ccccc2)CC1	none
COc1ccc2oc(C(=O)OCC(=O)Nc3ccc(NC(C)=O)cc3)c(C)c2c1	none (no result: KCNQ2 pot)
Fc1ccc(C(c2ccc(F)cc2)N2CCN(C/C=C/c3ccccc3)CC2)cc1	KCNQ2 block -8.64 | KCNQ2 block conf inactive | KCNQ1 spec inactive | CHO parental ctr inactive
CC(C)(C)n1nnnc1C(c1cccnc1)N1CCN(c2cccc(C(F)(F)F)c2)CC1 (stereo not given)	none
COc1ccccc1N1CCN(C(=O)c2cccc(N3C(=O)NC4CC3(C)Oc3ccccc34)c2)CC1 (stereo not given)	KCNQ2 block -7.7 | KCNQ2 block conf inactive | KCNQ1 spec inactive | CHO parental ctr inactive
CC1CCCC(NC(=O)c2cccc(S(=O)(=O)N3CCCCC3)c2)C1C (stereo not given)	none (no result: KCNQ2 pot)
COc1ccc(/C=C2/S/C(=N/S(=O)(=O)Cc3ccccc3)NC2=O)cc1OC	none
O=C(NCc1ccco1)c1ccc(CS(=O)Cc2ccc(Cl)cc2)o1 (stereo not given)	none
CSC(SC)=C(C#N)C(=O)c1ccccc1	KCNQ2 block -7.9 | KCNQ2 block conf inactive | KCNQ1 spec inactive | CHO parental ctr inactive
COc1ccc(N2Cc3ccccc3/C2=N\C(=O)Nc2ccccc2)cc1	KCNQ2 block -7.1 | KCNQ2 block conf -28% | KCNQ1 spec inactive | CHO parental ctr inactive | KCNQ2 patch conf active
Cc1ccccc1Cn1nc(C)c(NC(=O)C2c3ccccc3Oc3ccccc32)c1C	none
O=C(CCn1c(=O)oc2ccccc21)N(Cc1ccccc1)c1ccccc1	KCNQ2 block -11.3 | KCNQ2 block conf -31.5% | KCNQ1 spec inactive | CHO parental ctr inactive | KCNQ2 patch conf active
COc1ccc(/C=N/Nc2cc(C)nc3ccc(OC)cc23)c(OC)c1	KCNQ2 block -8.96 | KCNQ2 block conf -41.0% | KCNQ1 spec -32.0% | CHO parental ctr -24.0% | KCNQ2 patch conf inactive
CCCCCCCCCCCCCCCC(O)C(N)CO (stereo not given)	KCNQ2 block -10 | KCNQ2 block conf inactive | KCNQ1 spec inactive | CHO parental ctr inactive
CN(C)C(=O)c1ccc(N/C=C(\C=O)c2nc3ccccc3o2)cc1	none
Cc1cccc(-c2cc(C(=O)Nc3cccnc3)c3ccccc3n2)c1	KCNQ2 block -8 | KCNQ2 block conf -47% | KCNQ1 spec -48% | CHO parental ctr -46% | KCNQ2 patch conf active
CCc1nc2ccccc2c(C(=O)O)c1C	none (no result: KCNQ2 pot)
CCOc1cc(/C=N/NC(=O)CCn2nc(C)cc2C)ccc1O	none (no result: KCNQ2 pot)
Cc1ccc(Sc2c(C)nn(C(=O)c3cccc(S(=O)(=O)N4CCOCC4)c3)c2C)cc1	KCNQ2 block -8.98 | KCNQ2 block conf -33.0% | KCNQ1 spec inactive | CHO parental ctr inactive | KCNQ2 patch conf inactive
CCOC(=O)N1CCN(c2nc3ccccc3nc2C(C#N)C(=O)NCCc2ccccc2)CC1 (stereo not given)	KCNQ2 block -8.7 | KCNQ2 block conf inactive | KCNQ1 spec inactive | CHO parental ctr inactive
O=C(CCn1c(=O)[nH]c2ccsc2c1=O)N(CCc1ccccc1)Cc1ccccc1	KCNQ2 block -7.4 | KCNQ2 block conf -26% | KCNQ1 spec inactive | CHO parental ctr inactive | KCNQ2 patch conf active
O=C1c2ccccc2C(=O)C12OC(c1ccccc1)C1(C(=O)c3ccccc3C1=O)C2c1cccc([N+](=O)[O-])c1 (stereo not given)	none (no result: KCNQ2 pot)
COc1ccc(-c2cc(C(=O)N(C)Cc3ccc(F)cc3)c3ccccc3n2)cc1OC	KCNQ2 block -7.5 | KCNQ2 block conf -53% | KCNQ1 spec -48% | CHO parental ctr -56% | KCNQ2 patch conf active
O=C(O)COc1ccccc1/C=N/NC(=O)c1cc2ccccc2cc1O	none
N#Cc1nc(Cc2cccc3ccccc23)oc1N1CCOCC1	none
COc1ccc(C)cc1NC(=O)CSc1nnc2ccc(-c3cccnc3)nn12	none (no result: KCNQ2 pot)
COc1cccc(CN2CCNC(=O)C2CC(=O)N(C)CCC2CCOCC2)c1OC (stereo not given)	none (no result: KCNQ2 pot)
CCC(Oc1ccccc1)C(=O)Nc1cc(C(F)(F)F)ccc1N1CCOCC1 (stereo not given)	KCNQ2 block -7.04 | KCNQ2 block conf inactive | KCNQ1 spec inactive | CHO parental ctr inactive
CCOC(=O)c1c(-c2cccs2)csc1NC(=O)C(C)(C)C	KCNQ2 block -7.02 | KCNQ2 block conf -35.0% | KCNQ1 spec -37.0% | CHO parental ctr -34.5% | KCNQ2 patch conf inactive
O=C(CC1C(=O)NCCN1CC1CCCCC1)NCCCN1CCOCC1 (stereo not given)	none
Cc1ccc(S(=O)(=O)Nc2ccc(Cl)cn2)cc1C	none
Cc1cc(C)cc(N(CC(=O)Nc2ccccc2-c2ccccc2)S(=O)(=O)c2ccccc2)c1	none (no result: KCNQ2 pot)
Cc1csc(NC(=O)c2ccc(COc3ccccc3)o2)n1	none (no result: KCNQ2 pot)
COCCNC(=O)[C@@]1(C)C=C[C@@H](Cc2ccccc2)N1C(=O)c1ccccc1	none
CCn1c(COC(=O)CNC(=O)c2ccccc2F)nc2cc(S(=O)(=O)N(C)C)ccc21	none (no result: KCNQ2 pot)
COC(=O)c1cc2nc(-c3ccccc3)cc(C)n2n1	none
Cc1ccc(C(=O)c2ccccc2C(=O)Nc2ccccc2)cc1	none
CCN(Cc1ccccc1)S(=O)(=O)c1ccc2c(c1)NC(=O)CC(=O)N2	none (no result: KCNQ2 pot)
Cc1cc(NC(=O)c2cc(-c3cccc(OCC(C)C)c3)nc3ccccc23)no1	KCNQ2 block -11 | KCNQ2 block conf -20% | KCNQ1 spec inactive | CHO parental ctr inactive | KCNQ2 patch conf inactive
CCOc1ccc(OCCC(=O)N(CC)CC(=O)Nc2ccccc2C(F)(F)F)cc1	none (no result: KCNQ2 pot)
COc1ccc(C(=S)N2CCOCC2)cc1OS(=O)(=O)c1ccc(Br)cc1	none
CCn1cnc2cc(NCc3nc4ccccc4n3Cc3ccccc3)ccc21	KCNQ2 block -8.5 | KCNQ2 block conf -34% | KCNQ1 spec inactive | CHO parental ctr inactive | KCNQ2 patch conf active
Cc1ccccc1NC(=O)c1c(-c2ccccc2)noc1C	KCNQ2 block -9.54 | KCNQ2 block conf inactive | KCNQ1 spec inactive | CHO parental ctr inactive
CCOc1ccc2[nH]c(=O)c(C(c3nnnn3Cc3ccco3)N3CCC(C)CC3)cc2c1 (stereo not given)	none
COc1ccc(N2CCN(C(=O)C3CCN(S(=O)(=O)c4ccc5c(c4)oc(=O)n5C)CC3)CC2)cc1	none
CCOc1ccc(C2/C(=C(/O)c3ccc(S(=O)(=O)N4CCCCC4)cc3)C(=O)C(=O)N2CCCOC)cc1OC (stereo not given)	none (no result: KCNQ2 pot)
O=C(NCc1ccc(Cl)cc1)c1n[nH]c([N+](=O)[O-])c1Cl	none (no result: KCNQ2 pot)
O=C(NCC(c1ccc(F)cc1)N1CCOCC1)c1ccc(C(=O)c2ccccc2)cc1 (stereo not given)	none
N#CC1(NC(=O)COC(=O)c2nccnc2N)CCCCC1	none (no result: KCNQ2 pot)
CCOC(=O)C1CCN(C(=O)Cn2nc(C)n3cccc3c2=O)CC1	none (no result: KCNQ2 pot)
